# Bioassay records (PubChem)
# Rce1 inh = yeast Rce1p protease inhibitors, primary screen, biochemical, fluorescence, cell-free homogeneous; CAAX prenyl protease 2 (Saccharomyces cerevisiae (strain ATCC 204508 / S288c)), Q03530; yeast membranes, quenched prenylated peptide cleavage fluorescence; calls only; hit rate 0.27% among 290,000; AID 2563, 2010;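 active means fall in fluorescence gain of 50% or more versus controls, with final raw signal at or below 3038400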;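 further: plate controls were neutral control wells for no effect and wells lacking membranes for full effect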
# Target sequence (Q03530 whole entry, looked up): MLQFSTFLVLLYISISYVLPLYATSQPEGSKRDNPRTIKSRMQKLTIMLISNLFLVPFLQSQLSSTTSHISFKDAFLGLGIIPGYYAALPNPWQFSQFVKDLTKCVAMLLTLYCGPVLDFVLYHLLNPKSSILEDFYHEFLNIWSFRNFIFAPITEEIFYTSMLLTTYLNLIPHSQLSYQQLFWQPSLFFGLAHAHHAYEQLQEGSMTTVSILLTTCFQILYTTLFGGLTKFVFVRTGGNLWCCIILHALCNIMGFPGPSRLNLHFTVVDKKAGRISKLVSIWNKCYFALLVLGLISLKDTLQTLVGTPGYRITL
# FID counter = compounds displacing fluorescent DNA intercalator, primary screen, artefact control for HCV NS3 helicase inhibitor project, biochemical, FID fluorescence | inhibition, % at 7.9 µM | DNA fluorescent intercalator displacement | AID 1845, 2009 | hit rate 0.17% among 290,000; in the data active means inhibition above about 37%;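 further: 0% = vehicle and 100% = reference compound; higher means more ethidium bromide displaced from hairpin DNA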
# M18AAP inhibitor = PfM18AAP inhibitors, malaria aminopeptidase, primary screen, biochemical, QFRET, recombinant enzyme; hit rate 1.2% among 290,000; M18 aspartyl aminopeptidase (Plasmodium falciparum 3D7); H-Glu-NHMec fluorogenic cleavage; inhibition, % at 7.35 µM;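 active means inhibition above the campaign mean inhibition over all tested compounds plus 3 SD, cut at about 28% in these data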;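 further: 0% = plate median of test compound wells and 100% = 2 mM ZnCl2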
# Kir21 inh = inhibitors of mouse Kir2.1 inward-rectifier potassium channel; hit rate 0.85% among 310,000; HEK293-Kir2.1, FluxOR thallium flux fluorescence; stronger effect = lower value; B-score at 10 µM; Inward rectifier potassium channel 2 (Mus musculus), P35561;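 active means fluorescence ratio B-score at or below minus 3 SD of library scores, with starting-brightness B-score within 2 SD, cut at about -4.2 in these data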;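 further: channel flux triggered by added potassium and thallium sulfate stimulus; B-score of peak minus minimum fluorescence over baseline after thallium stimulus; more negative B-score means stronger Kir2.1 block with less thallium influx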
# An asterisk follows results filed as active; i = inactive; . = no result shown; + = active, no number. Hits are enriched below; roughly 2.3% of the tested compounds scored in any of these assays.
SMILES,Rce1 inh,FID counter,M18AAP inhibitor,Kir21 inh
O=C(NCCN1CCOCC1)c1c(O)nc2ccccn2c1=O,i,-1,10,0.53
Cc1ccc(C(=O)N(C)CC(=O)Nc2ccc(N3CCOCC3)cc2)s1,i,.,.,2.7
COc1cccc(OC)c1C(=O)N1CCNCC1,i,-3,-3,-0.57
CCCCN(Cc1cccs1)S(=O)(=O)c1csc(C(N)=O)c1,i,-22,5,-7.8*
COc1cccc(C(=O)COC(=O)c2cccs2)c1,i,-5,-3,2
Cc1ccc(C(C)C)c(OCCNCCc2ccccc2)c1,.,32,-10,-9.9*
Cc1ccc(C(=O)NC(=S)N(C)C2CCCCC2)cc1,i,-23,-3,1.2
O=C(O)c1ccc(Nc2nc3ccc(Cl)cc3[nH]2)cc1,+,-1,0,-0.05
CCN(Cc1ccccc1)C(=O)C1CCN(Cc2ccc(SC)cc2)CC1,i,6,0,-0.01
C=CCn1c(=O)c2c(nc3n2CCCN3CCc2ccc(OC)c(OC)c2)n(C)c1=O,i,-28,2,0.96
CCO[C@H]1OC(C(N)=O)=C[C@@H](C2CC2)[C@@H]1CCCO,i,.,.,0.3
CC(=O)Nc1cccc(NC(=S)Nc2cccc(Cl)c2C)c1,i,1,31*,-1.9
CN(C)c1ccc(/C=N/n2cnn(Cc3ccccc3Cl)c2=S)cc1,i,-1,11,-0.04
Cc1ccc(C(C)C)c(OCCCNCc2cccnc2)c1,i,8,2,-5.7*
Cc1c(Cl)cccc1NC(=O)Nc1cc(C(C)(C)C)nn1C,i,-7,3,-2.1
CCN(CC)CCCNC(=O)CCc1c(C)n(CC)c2cc(-c3ccccc3OC)nn2c1=O,+,0,-10,0.46
COc1ccc(NC2=CC(=O)CC(C)(C)C2)cc1OC,.,-5,7,0.52
CNCC[C@H](Oc1cccc2ccccc12)c1cccs1,i,41*,16,-9.1*
COc1ccc(N(CC(=O)N2CCN(C)CC2)S(=O)(=O)c2cc(C)ccc2OC)cc1Cl,i,13,7,0.06
COc1ccccc1NC(=O)C(C)OC(=O)CCCOc1ccccc1 (configuration not stated),i,.,.,-4.8*
CCc1ccc(/C=C2/Sc3ccccc3N(CC(=O)NCCCN3CCOCC3)C2=O)cc1,i,54*,-10,-3.9
O=C(NCCc1cccc(Cl)c1)c1ccc(OC2CCN(Cc3ccccn3)CC2)cc1,i,4,8,-5.4*
O=C(O)Cc1cn(-c2ccccc2)nc1-c1ccccc1,i,-7,-3,-0.47
COc1ccc(S(=O)(=O)NCC2CCCO2)cc1NC(=O)c1ccccc1 (configuration not stated),i,-35,6,2.6
CCCCN(C(=O)CSCC(=O)Nc1ccc(C)cc1)c1c(N)n(CCCC)c(=O)[nH]c1=O,i,.,.,1.9
SMILES,Rce1 inh,FID counter,M18AAP inhibitor,Kir21 inh
COc1ccccc1NS(=O)(=O)c1ccc(C(N)=O)cc1,i,0,-4,0.82
NNc1nc2c(Cl)c(Cl)ccc2s1,i,-2,30*,1.2
O=C1/C(=C\c2ccc(O)c(O)c2)SC(=S)N1Cc1ccccc1,i,36,48*,-2.5
Cc1cccc(Nc2nc(NCc3ccco3)c3ccccc3n2)c1,i,18,0,-14*
COCCn1nnnc1CN(Cc1cccnc1)Cc1cc2cc(OC)ccc2[nH]c1=O,i,-3,29*,-0.55
O=C(CCn1c2c(c3ccccc31)CCCC2)NNC(=O)c1ccccc1[N+](=O)[O-],i,-7,2,-0.64
Cc1c(C(=O)NC2CCN(Cc3ccccc3)C2)oc2c(Cl)cccc12 (configuration not stated),i,4,4,-9.9*
O=C1C(=O)N(CCCN2CCOCC2)C(c2ccc([N+](=O)[O-])cc2)/C1=C(/O)c1ccc2c(c1)OCO2 (configuration not stated),i,-15,31*,0.66
CCOC(=O)NC(N(O)c1cccc(Cl)c1)C(Cl)(Cl)Cl (configuration not stated),i,0,31*,-3.9
CCOC(=O)COc1ccc2ccccc2c1/C=C/[N+](=O)[O-],i,3,37*,-0.24
N/C(=N\C(=S)Nc1ccccc1)c1ccccc1,i,-6,7,-0.01
C=CCn1c(SCc2ccc(C#N)cc2)nnc1-c1ccc(C)cc1,+,-31,8,-2
CN(C)CCNC(=O)c1cc2c(s1)-c1ccc(Cl)cc1SC2,i,25,2,-7.8*
c1ccc(Cc2nc3ccccc3n2Cc2ccccc2)cc1,i,-23,6,-7.2*
COC(=O)c1c(NC(=O)C(=O)N2CCOCC2)sc2c1CCCC2,i,-40,3,0.2
Clc1ccc(CSc2nnc(-c3cccnc3)n2Cc2ccco2)c(Cl)c1,i,-35,-70,-4.3*
COc1ccc(-c2nc(CC(=O)O)cs2)cc1OC,+,-6,6,-1
Cc1cc(Cl)c2oc(C(=O)N3CCN(c4cccc(C)n4)CC3)c(C)c2c1,i,-25,-6,0.01
COc1ccc2cc(/C=C3\SC(=S)NC3=O)c(N3CCOCC3)nc2c1,i,-11,-4,-2.1
O=C(CCc1ccccc1)N1CCN(c2ccc([N+](=O)[O-])cc2)CC1,i,-12,4,0.82
CCC(/C=C1\Sc2ccc(OC)cc2N1CC)=C\c1sc2ccc(OC)cc2[n+]1CCCS(=O)(=O)[O-],i,-40,23,0.02
COc1ccc(CC2(C)OC(c3ccccc3)=NN2C(C)=O)cc1 (configuration not stated),i,-25,8,-6.3*
Cc1cc(-c2ccc(C(C)C)c(S(=O)(=O)Nc3cc(C)on3)c2)on1,i,-54,-17,0.63
O=c1cc(CO)oc(CN2CCN(c3cccc(C(F)(F)F)c3)CC2)c1O,i,-5,29*,-0.9
COc1cc(NC(=O)COC(=O)CC(NC(C)=O)c2ccccc2)cc(OC)c1 (configuration not stated),i,-28,0,-2.5
SMILES,Rce1 inh,FID counter,M18AAP inhibitor,Kir21 inh
COc1ccc(NC(=O)c2cn3c(nc4ccccc43)c(C#N)c2C)cc1,+,-6,-7,-0.02
Clc1ccc2c(c1)C(N1CCNCC1)Cc1ccccc1S2 (configuration not stated),.,34,10,-14*
Cc1cc(C)c2c(=O)n(CC(=O)NC3CCCC3)sc2n1,i,-2,56*,-1.2
CCn1c(SCc2ccc(Cl)cc2)nnc1-c1ccccc1,.,-32,1,-5.3*
COCCN(C(=O)COC(=O)CCCOc1ccccc1)c1c(N)n(Cc2ccccc2)c(=O)[nH]c1=O,i,.,.,1.6
CCNCC(=O)N1c2ccccc2CCc2ccc(NC(=O)OCC)cc21,i,-4,-9,-0.17
O=[N+]([O-])c1ccc(Sc2ncccn2)c([N+](=O)[O-])c1,i,-1,-7,-1.1
CCC(=O)N(CC)C1=C(O)c2ccccc2C(=O)C1=O,i,2,1,-4.6*
N#Cc1ccsc1NC(=O)CN1CCN(c2ccc(O)cc2)CC1,i,0,30*,-0.52
